Screening data: PubChem BioAssay, several laboratories
Most compounds without a hit are left out; they make up all but 2.9% or so of the library.
KKLEB cytotox – reduces viability of KKLEB cystic fibrosis airway cells. activity change (cytotoxicity), % at 5 µM. AID 602141. KKLEB CF airway cells viability, ATPlite luminescence, overnight; stronger effect = lower value; cells stimulated with P. aeruginosa culture filtrate. hit rate 0.36% among 360,000;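 active = corrected activity change at or below -50% at 5 µM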
EBV LMP1 NFkB – reduces LMP1-driven NF-kappaB luciferase signal. LMP1-induced NF-kappaB luciferase reporter cells, luminescence. inhibition, % at 12.5 µM. hit rate 0.69% among 350,000; in the data active = inhibition above about 41%; inconclusive = no clear call, values can overlap the other calls
Peg3 prom inh – inhibitors of Peg3 promoter | HeLa PEG-Prom luciferase reporter, luminescence, overnight | inhibition, % at 20 µM | hit rate 1.7% among 360,000;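 active = inhibition of at least 50% at 20 µM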
HIF-2a block – inhibitors of HIF-2a; 786-0 RCC cells HIF-2a reporter, luciferase luminescence, overnight; inhibition, % at 18.8 µM; hit rate 0.72% among 360,000; AID 624352;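 active = inhibition of the luminescence signal of 40% or more relative to plate controls, in a single-dose primary screen at 18.75 µM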
Shn3 3UTR inh – inhibitors of Schnurri-3 3'UTR reporter in osteoblasts. Clone20 osteoblast Shn3 3'UTR firefly luciferase, 24 h. hit rate 0.52% among 360,000. AID 588674. inhibition, % at 12.5 µM;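 active = mean inhibition of at least 75% with every replicate also reaching 75%; inconclusive = mean inhibition at least 75% but some replicate below; inactive = mean inhibition below 75%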
CF NFkB inh – blocks PAF-induced NF-kB reporter in cystic fibrosis cells. inhibition, % at 5 µM. hit rate 0.86% among 360,000. KKLEB NF-kB-GFP reporter, GFP fluorescence overnight;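 active = at least 50% inhibition at 5 µM, scaled per plate between neutral and stimulator controls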;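 also: PAF is a Pseudomonas aeruginosa culture filtrate used as stimulus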
A number is an active result; n = inactive; u = inconclusive; x = no result given.

SMILES	KKLEB cytotox	EBV LMP1 NFkB	Peg3 prom inh	HIF-2a block	Shn3 3UTR inh	CF NFkB inh
O=C(CCCOc1ccc(Cl)cc1Cl)N/N=C/c1ccccc1	n	n	n	n	n	n
COc1ccc(NC(=O)N(CCCN(C)C)Cc2cc3cc(OC)ccc3[nH]c2=O)cc1	n	n	n	n	n	n
Cc1ccccc1CN1[C@@H](C(C)C)COCCS1(=O)=O	n	n	n	n	n	n
N#C/C(=C\c1c(N(Cc2ccccc2)Cc2ccccc2)nc2ccccn2c1=O)C(N)=O	n	n	n	n	n	n
S=C(NCCCN1CCOCC1)N1CCN(c2nc(-c3ccccc3)cs2)CC1	n	n	n	n	n	n
Cc1cc(C2=NNC(=NC3CC3)SC2)c(C)n1-c1ccccc1	n	74	103	91	94	n
N#C/C(=C(/O)CCl)c1nc2ccccc2[nH]1	n	n	n	n	n	n
CCCSc1cc(N2CCN(C)CC2)nc(-c2ccc(OC)cc2)n1	n	n	55	n	n	n
C(=Cc1c[nH]c2ccccc12)c1nccc2ccccc12	-55.0	n	n	n	n	n
Cc1c(C(=O)Nc2ccc(F)cc2)oc2ccc(S(=O)(=O)N3CCC4(CC3)OCCO4)cc12	n	n	55	n	n	n
NS(=O)(=O)c1ccc(Oc2ccc(S(N)(=O)=O)cc2)cc1	n	n	n	n	n	n
CCN(CC)CCn1c(NC(=O)c2ccccc2O)nc2ccccc21	n	n	n	n	n	n
CCOC(=O)c1ccccc1Nc1cn(C(C)=O)c2ccccc12	n	n	n	n	n	n
Cn1nc(C(C)(C)C)cc1C(=O)N1CCCCC1c1cc(C(=O)Nc2cccc3c2CCCC3)no1 (centres undefined)	n	x	n	n	80.9	n
CCC(C)[C@H]1CNC(=S)N1CCc1cc(C(F)(F)F)cc(C(F)(F)F)c1 (some centres undefined)	n	n	n	n	97	n
N#CCSc1nc2cc(C(=O)N3CCC(C(N)=O)CC3)ccc2c2nc3ccccc3n12	n	n	n	n	n	68
C=C1C(=O)[C@]23C[C@H]1CCC2[C@@]1(C)C(C[C@@H]3O)[C@](C)(C(=O)OC)CC[C@@H]1O (some centres undefined)	-73.4	x	100.4	98.8	99.2	90.3
CN(C)CCCN(C(=O)COc1ccc(Cl)cc1)c1nc2cc3c(cc2s1)OCO3	n	n	64	n	n	n
CC(=O)OCCCNc1cc(Sc2ccc(C)cc2)c2nonc2c1[N+](=O)[O-]	n	n	n	n	95	n
CCOc1ccc(C(=O)Nc2cccc(C(=O)O)c2)cc1Cl	n	n	n	63	n	n
COc1ccc(N=Nc2ccc(O)c3ncccc23)cc1	n	u	n	n	91	n
COC(=O)c1nn(-c2ccc3c(c2)OCO3)cc1O	n	n	n	n	n	n
Cc1nn(C)cc1C=NCCOCc1ccccc1	n	n	n	n	n	n
COc1ccccc1NC(=O)N(Cc1cccs1)Cc1cc2cc3c(cc2[nH]c1=O)OCO3	n	n	53.2	n	n	n
O=C(Cc1ccccc1[N+](=O)[O-])NC1CC1	n	n	n	n	n	n
SMILES	KKLEB cytotox	EBV LMP1 NFkB	Peg3 prom inh	HIF-2a block	Shn3 3UTR inh	CF NFkB inh
COC(=O)c1ccccc1NC(=O)COC(C)=O	n	n	n	n	n	n
CCOC(=O)c1c(C)n(C)c2ccc(OC(=O)c3ccc(N4C(=O)CCC4=O)cc3)cc12	n	n	n	n	n	n
COC(=O)c1ccccc1NC(=O)CSCC(=O)Nc1ccccc1	-69.2	n	n	n	n	n
Nc1c(S(=O)(=O)c2ccccc2)c2nc3ccccc3nc2n1/N=C/c1cccc(O)c1	n	n	87	n	n	n
O=C(c1nn2c(C(F)(F)F)cc(-c3ccco3)nc2c1Br)N1CCCc2ccccc21	n	n	60	n	n	n
Cc1cc(Cl)ccc1C(=O)C1CCCN(C(=O)c2cnn(C(C)C)c2)C1 (centres undefined)	n	n	n	n	n	n
O=C(c1cccc(NS(=O)(=O)c2ccccc2)c1)N1CCCC1	n	n	n	n	n	n
